The results in this text go back to ChEMBL document CHEMBL4513216, “Probing the Open Global Health Chemical Diversity Library for Multistage-Active Starting Points for Next-Generation Antimalarials” (ACS Infect Dis, 2020).

The whole screen tested about 69,000 compounds, of which about 8,600 (12%) showed an effect of 50% or more. This is one part of a sample in which strong results are shown more often than they occur.

This assay has as its system Plasmodium berghei. The assay can be described thus: Screen against P. berghei liver stage (PbLuc), transformed with Luciferase, at 10uM. Conditions: tested at 10 uM. In kind it is functional, HepG2.
Consider `Cc1noc(C)c1S(=O)(=O)N1CCC(Oc2ccccn2)CC1`, for which the INHIBITION is 45.7%.

Regarding `Cc1cnn(CCC(=O)N2CCN(c3nccs3)CC2)c1`, the INHIBITION is on record as 23.5%.

As to `Cc1nc2c(c(=O)n1C)CCN(C(=O)CCc1ccccc1O)CC2`, the INHIBITION stood at 14.3%. With `OC1(CNCCN2CCCc3ccccc32)CCNC1` (configuration not stated) the figure was 9.55%; with `CCn1cc(CN2CCCN(C(=O)c3cccn3C)CC2)cn1`, 13.6%; with `Cc1cc(CC(C)NC(=O)c2n[nH]c3c2CCC3)n[nH]1` (configuration not stated), -56.2%. Turning to `O=C1CSC(c2ccc3c(c2)OCO3)c2cnn(C3CCCCC3)c2N1` (configuration not stated), the INHIBITION is 38.9%. To `CN(C)CCN1CCOCC2(C1)CN(Cc1nccs1)CCO2` (configuration not stated) belongs 14.1%; to `Cc1n[nH]cc1CNCc1cccc(OCC(F)(F)F)c1`, 66.3%; to `CNc1ncccc1CN1CCN(C(C)=O)CC(C(N)=O)C1` (configuration not stated), -61.5%. With `CC(C)CCc1nc(CN2CCOC(Cn3cncn3)C2)cs1` (configuration not stated) the figure was 36.1%. With `CS(=O)(=O)N1CCN(C(=O)c2cc(-c3cccs3)cs2)CC1`, the INHIBITION came out at 33.3%.

In the case of `CCc1cc(N2CCN3CCCCC3C2)n2nccc2n1` (configuration not stated), the INHIBITION is 30.9%. Take `CC1CN(CC(=O)N2CCOCC2)CCN1Cc1nccn1C` (configuration not stated): the INHIBITION is 20.915%. To `CCCc1nc(C(=O)N(C)Cc2cc(CC)no2)cs1` belongs -59.5%; to `COc1cccc(C2CC(=O)Nc3nc(N4CCOCC4)sc32)c1OC` (configuration not stated), 13.4%. With `N#Cc1c(N2CCOCC2)nsc1-c1cccnc1` the figure was -31.3%; with `NCc1cnn(-c2ccccc2C(=O)NCCCn2ccnc2)c1`, 54.6%; with `Cc1cccc(N2CCN(C(=O)CCc3ccsc3)C(C)C2)n1` (configuration not stated), -16.8%. To `COc1cc(CNC(C)Cn2cccn2)cc2c1OCO2` (configuration not stated) belongs 12.6%; to `COc1ccc(C(=O)NS(=O)(=O)c2cncc(Br)c2)c(OC)c1`, 29.4%; to `O=C(c1ccnnc1)N1C[C@@H]2C[C@@H](c3nc(C4CC4)cs3)O[C@@H]2C1`, -60.2%.

For the compound `Cc1cnc2c(S(=O)(=O)N(C)C3CCS(=O)(=O)C3)cccc2c1` (configuration not stated), the INHIBITION was determined as 22.3%. With `O=c1c2cnc(N3CCCCC3)nc2ccn1Cc1ccco1` the figure was -33.7%; with `COc1ccc(C)cc1-n1ccc(C(=O)NCC2CCCOC2)n1` (configuration not stated), 17.3%; with `CCN(CC)CCn1cc(NC2CCSCC2)cn1`, -3.21%.

Regarding `O=C(NCC1CCCCC1)N1C[C@@H]2C[C@H](C(=O)N3CCOCC3)[C@H](C1)O2`, the INHIBITION came to 22.2%. To `CCOc1ccc(Cl)cc1CCNC(=O)c1ccc(=O)n(C)c1` belongs -10.8%; to `CCOc1ccc(S(=O)(=O)N(CCOC)Cc2ccoc2)cc1F`, -17.7%; to `CCOc1cc(CNc2cc(-c3nc(C)no3)ccn2)ccc1OC`, 1.84%. With `NC(=O)C1CCN(c2ncc(-c3cnccn3)c([C@H]3CCCO3)n2)CC1` the figure was -0.902%; with `CN(C)C(=O)CN1CCCCC1c1nc(N)ncc1-c1cccc(F)c1` (configuration not stated), 39.8%; with `CCOc1ccc(CC(=O)N2CCN(c3nccn3CC)CC2)cc1`, 49.1%. With `COc1ccc(CCC(=O)N2CCN(c3nc(C)ns3)CC2)cc1` the figure was 6.7%.

Consider `CCn1cc(Br)c(C(=O)NCc2ccc(F)cc2)n1`, for which the INHIBITION came out at -34%. Consider `CC(NC(=O)CCCN(C)C)c1cn(-c2ccccc2)nn1` (configuration not stated), for which the INHIBITION came to 21.8%. To `Cn1nccc1C1CCN(Cc2cnn(-c3ccccc3)n2)CC1` belongs 81.2%; to `CCNc1ncc(C(=O)NCc2csc(C)n2)cn1`, 35.4%.

With `O=S(=O)(Cc1cc(-c2ccccc2)no1)CC1CCCO1` (configuration not stated), the INHIBITION was -73.1%. To `COCCN1CCOCC12CCN(C(=O)c1ccncc1)CC2` belongs 47.4%; to `COc1cc(C(=O)N(Cc2ccc(F)cc2)C2CC2)cc2c1OCCO2`, 13.4%; to `CN1CCCN(c2nccc(-c3c[nH]nc3C3CCCCC3)n2)CC1`, 68.9%. Regarding `CN(Cc1ccc(Cl)c(F)c1)C(=O)c1ccncc1F`, the INHIBITION is 36.2%. With `c1ccc(Cc2nnc(CN3CCc4cncnc4C3)o2)cc1`, the INHIBITION was -31.3%.

Turning to `CC(C(=O)NCCc1ccc2c(c1)OCCO2)n1cncn1` (configuration not stated), the INHIBITION is listed as 35.4%. To `CNCC[C@H]1CC(C)(C)Oc2ccc(OC)cc21` belongs 42.6%; to `Cc1ccc(NC(=O)CNC(C)CN2CCOCC2)c(F)c1` (configuration not stated), 41.5%. With `COc1cccc(OCC2CCCN(C3CCN(C(C)=O)CC3)C2)c1` (configuration not stated), the INHIBITION was 15.1%.

`Fc1cccc(CN2CCC(c3noc(-c4cnccn4)n3)CC2)c1F`: the INHIBITION was -11.4%. Consider `O=C(CSc1ccc2c(c1)OCCO2)NS(=O)(=O)c1cc(F)ccc1F`, for which the INHIBITION is recorded as 27.6%. Turning to `CCS(=O)(=O)N1CCC2(CC(=O)N(c3ccccc3C)C2)C1` (configuration not stated), the INHIBITION is recorded as -25.8%.

For the compound `Cc1cccc(C(=O)N2CCn3cc(CN4CCCCC4)nc3C2)n1`, the INHIBITION is 49.7%. To `O=C(CC1CCN(CCc2ccccc2)CC1)NC1CCOCC1` belongs 25.8%; to `CC(C)c1ccc(OCCNC(=O)c2ccoc2)cc1`, 87.1%. To `Cc1noc(CNc2ccccc2N2CCCCC2)n1` belongs 4.1%. For `c1cnc(NCc2cncc3c2CCN(Cc2cccnc2)C3)nc1`, the INHIBITION is on record as 12.4%. To `Cc1nnsc1CNC(=O)CSCc1ccccc1Cl` belongs 10.8%; to `CCNC(=O)c1ccc(NC(=O)N(C)Cc2cccn2C)c(C)c1`, 54.6%. With `O=c1ccc(-n2ccnc2)nn1CCNS(=O)(=O)c1ccccc1Cl` the figure was 35.1%. With `COc1cccc(CNC2CCSC2)c1OC` (configuration not stated) the figure was -7.85%.

`Cc1ccc(C(=O)N(C)Cc2ccc3c(c2)OCO3)c(=O)[nH]1`: the INHIBITION is given as 17.8%.

In the case of `CCc1ncnc2c1CCN(CCOC)CC2`, the INHIBITION is 32.5%. To `NCc1cnn(-c2ccccc2C(=O)N2CCCC(C(N)=O)C2)c1` (configuration not stated) belongs 9.05%. With `Fc1cc(CN2CCOC3(CCOCC3)C2)ccc1OC(F)F` the figure was 86.7%; with `COc1ccc(C(=O)N2CCOc3ccncc32)cc1`, 60%; with `CC(C)(C#N)c1ccccc1CN1CCC(N2CCCC2=O)CC1`, 57.7%. `CCc1nnc2n1CCN(c1nc(C)cc(N(C)C)n1)C2`: the INHIBITION is 71.5%. Consider `CC(=O)Nc1nc2c(s1)C1(CCCC1)Nc1ccccc1S2`, for which the INHIBITION was determined as 41.2%.

For the compound `CNC(=O)C(C)(C)NC(=O)c1cc(COc2ccccc2OC)[nH]n1`, the INHIBITION is on record as 63.7%.

For `COCC(=O)N1CCCN(c2ncnc3c2CCNCC3)CC1`, the INHIBITION is reported as 11.7%. To `O=C(NCCN1CCCCC1)c1ccoc1` belongs 16.1%. Take `Cc1ccc(N2CCCN(C(=O)c3cn(C)c4ccccc34)CC2)nn1`: the INHIBITION was 87.2%. To `CCCc1nc(CN(CC)C(=O)c2ccc(OC)c(OC)c2)no1` belongs 30.1%; to `CCOCC1CN(S(=O)(=O)c2cccc(C)c2)Cc2nccn2C1` (configuration not stated), 13.1%; to `CCC(Nc1nc(C(C)C)nc2c1cnn2C)c1ccncc1` (configuration not stated), 48%. To `O=C(CCN1CCc2ccccc21)N1CC(C(=O)N2CCOCC2)C1` belongs 25.6%. With `CCCNC(=O)c1cc2c(s1)CCN2C(=O)CN(C)C` the figure was -25.2%. For the compound `Cn1c(N2CCOCC2)nc2cc(C(=O)N3CCCOCC3)ccc21`, the INHIBITION stood at -24.6%.

For the compound `CCn1cc(-c2cc(-c3cc(CN(C)C)cs3)nc(N)c2C#N)c(C)n1`, the INHIBITION is on record as 76.6%. With `CNC(=O)N1CCC2(CC1)CC[C@@]1(C(=O)NC)CN(S(C)(=O)=O)C[C@@H]21` the figure was 12.5%; with `CCc1cccc(CC)c1NC(=O)c1ccccc1N(C)S(C)(=O)=O`, 26.9%; with `CN(C)CCO[C@@H]1CC[C@H]2[C@H]1OCCN2C(=O)c1ccccc1F`, 35.2%. `CC1CCCN(CCCNC(=O)c2ccc(N(C)S(C)(=O)=O)cc2Cl)C1` (configuration not stated): the INHIBITION was 53.7%.

Turning to `O=C(CC1=CSC2=NCCN12)N1CCCC(CCc2cccc(F)c2)C1` (configuration not stated), the INHIBITION came out at 68.5%. With `CN(C)C(=O)CC1CC2(CCN(CC3CC3)CC2)Oc2ccccc21` (configuration not stated) the figure was -51.6%; with `CC(=O)NCCc1ccc(S(=O)(=O)Nc2cc(F)ccc2C)s1`, -12.2%; with `c1nc(N2CCCCC2Cn2cncn2)c2ccsc2n1` (configuration not stated), 45.8%. With `CC(C(=O)NC1CCCCC1)N1CCc2[nH]nc(C(F)(F)F)c2C1` (configuration not stated) the figure was -41.7%. With `CN(C)C(=O)CCC[S+]([O-])Cc1ccc(Cl)c(Cl)c1` (configuration not stated) the figure was 57.3%; with `Cc1nc(-c2noc3ccc(C(=O)NCCN4CCOCC4)cc23)cs1`, 46.7%; with `NC(=O)CCn1cc(CNCCCc2ccccc2O)c2ccccc21`, 88.5%.

As to `Cc1sc(C(=O)N(C)S(C)(=O)=O)cc1-c1ccc(F)cc1`, the INHIBITION came out at 13.3%. Regarding `Cn1cc(NC(=O)N2CCCC2c2ccccn2)ccc1=O` (configuration not stated), the INHIBITION came out at -80.7%. To `O=C(O)c1cccnc1CN1CCCCC1CCc1ccccn1` (configuration not stated) belongs 37.6%. As to `Cc1ccc(C(=O)N2CCN(CC(C)O)CC2)cc1S(C)(=O)=O` (configuration not stated), the INHIBITION is -19.6%. To `O=C1CCCN1CCC1CCCCN1C(=O)c1ccc(SCCO)cc1` (configuration not stated) belongs 58.2%. With `O=C(NCCCn1nc2ccccn2c1=O)NCC(C1CC1)C1CC1` the figure was -20%. With `CC(NC(=O)N1CCN(c2ccccc2O)CC1)c1nncn1C` (configuration not stated), the INHIBITION is reported as -1.14%. With `CSc1c(CC(=O)O)n(C)c2ccccc12` the figure was -9.98%; with `CCn1cc2c(n1)C(COC)CN(Cc1ccoc1)C2` (configuration not stated), 58.7%. With `CCc1ncc(C(=O)NC(C)(C)C(=O)OC)s1` the figure was 40.6%; with `CCCOCC(=O)N1CCc2nc(NC)nc(C(=O)N3CCCC3)c2C1`, -5.08%.
